# PLK1 PBD inh = blocks phosphopeptide binding to human PLK1 polo-box domain | 360,000 compounds, 2.8% hits | P53350 | Potency, µM, for inactives: max response, negative = inhibition, most hits filed as inhibitors | Plk1 PBD binding of FITC phosphopeptide, fluorescence polarization; further: series mostly up to about 57 µM; nearly all actives have a fitted effect of over 65% in size
# TDP1 block = inhibitors of human tyrosyl-DNA phosphodiesterase TDP1; recombinant TDP1, AlphaScreen DNA substrate cleavage; Potency, µM (series often up to 130 µM), for inactives: at the top dose activity change, negative = inhibition, actives largely listed as inhibitors; 350,000 compounds, 0.28% hits; Q9NUW8; further: nearly all actives have a fitted effect of over 40% in size
# Target sequence (Q9NUW8 whole entry, looked up): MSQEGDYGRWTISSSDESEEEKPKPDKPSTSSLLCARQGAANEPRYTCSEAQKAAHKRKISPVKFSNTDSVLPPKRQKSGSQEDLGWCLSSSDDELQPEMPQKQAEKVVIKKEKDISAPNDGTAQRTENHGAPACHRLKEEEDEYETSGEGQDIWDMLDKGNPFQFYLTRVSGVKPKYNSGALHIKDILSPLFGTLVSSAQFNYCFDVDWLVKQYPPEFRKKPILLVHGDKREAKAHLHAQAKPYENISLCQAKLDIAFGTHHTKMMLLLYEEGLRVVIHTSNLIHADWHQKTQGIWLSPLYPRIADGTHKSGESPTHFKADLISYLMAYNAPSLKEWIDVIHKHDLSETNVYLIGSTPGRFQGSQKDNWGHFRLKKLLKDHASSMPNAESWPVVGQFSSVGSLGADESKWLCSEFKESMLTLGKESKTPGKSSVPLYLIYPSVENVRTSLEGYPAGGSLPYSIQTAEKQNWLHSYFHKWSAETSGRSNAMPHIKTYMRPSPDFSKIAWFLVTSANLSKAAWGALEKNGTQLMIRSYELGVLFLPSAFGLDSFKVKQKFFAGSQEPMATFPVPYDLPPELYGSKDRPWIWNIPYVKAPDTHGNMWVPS
#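 Recombinant E. coli-expressed Tdp1 (1 nM) preincubated with compound 15 min at RT, then 5'-biotin/3'-phosphotyrosine-FITC DNA substrate (15 nM) added for 5 min. AlphaScreen beads (10 ug/ml) added, 10 min RT; tyrosine-FITC cleavage read as signal loss.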
# KAT2A inh = inhibitors of human GCN5L2 histone acetyltransferase; 390,000 compounds, 0.21% hits; Potency, µM (series often up to 58.9 µM), inactives show at the top dose activity change, negative = inhibition, hits mostly inhibitors; GCN5L2 HAT assay, ThioGlo1 CoA-SH fluorescence; AID 504327; Q92830
#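 Preincubate 20nM GCN5L2 with compound 15 min, RT → add 50uM ThioGlo1 + 75uM H3(1-25) + 70uM acetyl-CoA → read fluorescence 0 and 20 min. Primary qHTS; fluorescent artifacts likely.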
# VDR inh = vitamin D3 receptor (human) inhibition; Potency, µM, for the others: max response, negative = inhibition, most hits filed as inhibitors; P11473; VDR-SRC2-3 peptide fluorescence polarization, 2 h; 400,000 compounds, 0.93% hits; AID 504847
#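 Measured by FP: displacement of SRC2-3 coactivator peptide from VDR by library compounds, following a two-hour ambient incubation.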
# TDP1 cell noCPT = qHTS for Inhibitors of human tyrosyl-DNA phosphodiesterase 1 (TDP1): qHTS in cells in absence of CPT; DT40 Tdp1-/- hTDP1 cells, no CPT, ATP luminescence, 48 h; Potency, µM (doses to about 46.2 µM), for inactives: top-dose activity change, negative = growth inhibition, most hits filed as inhibitors; 420,000 compounds, 15% hits; further: nearly all actives have a fitted effect of over 55% in size
#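 Seeded 400 DT40-hTDP1 cells/well (vehicle DMSO, no 20 nM CPT); pinned compounds; ≥48 hr at 37 °C; CellTiter-Glo luminescence as viability measure.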
# TDP1 cell CPT = DT40-hTDP1 cell growth loss with CPT. Potency, µM (top dose mostly 46.2 µM), without a hit: at the top dose activity change, negative = growth inhibition, most hits filed as inhibitors. chicken DT40 Tdp1-/-;hTDP1 cells + 20 nM CPT, ATP luminescence, 48 h. 420,000 compounds, 12% hits; further: nearly all actives have a fitted effect of over 55% in size
#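 Chicken DT40 Tdp1-/- cells stably complemented with human TDP1 were seeded at 400 cells/well in medium containing 20 nM camptothecin, exposed to pin-transferred compounds, and grown at 37 °C for at least 48 hr. Viability was read as ATP luminescence.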
# Numbers without * were called inactive; ? = inconclusive; · = no result shown; [ ] = remark or other dose. Shown are actives, neighbours in structure and some others; about 18% of the full set was active somewhere. The call rests on the fitted dose curve; in most records, active means well fitted curve in the direction sought with a large enough effect; inconclusive means small, poorly fitted or top-dose-only effect, or another doubt; inactive means no such curve, though single readings can be large; an effect the other way counts as inactive or inconclusive. On the % scale 0 is the no-effect control and ±100 the full control effect; potency means the concentration at half of the fitted maximal effect.
SMILES,PLK1 PBD inh,TDP1 block,KAT2A inh,VDR inh,TDP1 cell noCPT,TDP1 cell CPT
CCCN(CC(=O)Nc1ccccc1OC)C(=O)c1ccc(COc2ccccc2)o1,-4.6%,0.4%,1.3%,-12.8%,?,16.4µM*
CCOC(=O)c1ccc(NC(=O)C(CC)Sc2nc3ncccc3[nH]2)cc1 (stereo not given),·,2.5%,-2.0%,6.9%,?,?
COc1cc(C2NC(=O)NC(C)=C2[N+](=O)[O-])cc(OC)c1OC (stereo not given),-17.9%,2.6%,1.9%,-2.4%,15.9%,-2.0%
CC#CCN1c2ccccc2[C@]23C[C@@H](C(=O)OC)N(C(=O)COCc4ccccc4)C2=NC(C(=O)OC)=C(C(=O)OC)[C@H]13,·,13.7%[12.3 µM],·,·,·,·
O=c1[nH]nc(-c2ccc[nH]2)[nH]1,-9.7%,·,·,·,0.0%,-3.9%
O=C(COc1ccc2ccccc2c1)N1c2ccccc2Sc2ccccc21,-6.9%,6.3%,3.2%,-9.2%,?,?
COc1ccc(S(=O)(=O)N2CCC(C(=O)NCc3cccnc3)CC2)cc1C,2.5%,·,0.8%,1.4%,-10.6%,-20.2%
Cn1ccc2c(/C=C/c3ccc(F)cc3)cc3c(c21)C1CCC3C1 (stereo not given),-1.9%,·,·,·,?,-16.3%
O=C1/C(=C/c2ccc3c(c2)OCO3)Oc2cc(OCC(=O)N3CCC[C@H]3C(=O)O)ccc21,5.5%,·,-6.9%,-23.8%,-2.2%,20.6µM*
CN(C)S(=O)(=O)c1ccc(C(=O)Nc2ccc(F)cc2F)cc1,-9.6%,3.1%,-2.5%,-7.1%,-16.7%,12.0%
CSc1ccc(CN2CCOc3ccc(CN4CCCCC4CO)cc3C2)cc1 (stereo not given),·,·,·,·,?,-8.9%[9.04 µM]
COc1ccc(-c2nc(=S)[nH][nH]2)cc1,?,11.3%,?,79.4µM*,-21.4%,-26.4%
CCOc1ccc(NC(=O)Nc2cccn(Cc3ccccc3)c2=O)cc1,1.1%,3.5%,-9.8%,6.3%,14.6µM*,?
CCCCNC(=O)C1CCCN1S(=O)(=O)c1cccc2nsnc12 (stereo not given),-13.4%,-6.8%,-12.8%,7.3%,0.4%,-12.7%
COc1ccc(Cl)cc1NC(=O)Cn1cc(C(=O)c2ccncc2)c(=O)c2cc(C)ccc21,·,6.5%,1.5%,9.0%,?,?
CCOC(=O)N1CCN(C(=O)C2CCC(=O)N(Cc3ccccc3OC)C2)CC1 (stereo not given),4.8%,·,·,·,3.1%,1.9%
COc1cccc(-c2nc(N(C)Cc3ccco3)c3ccccc3n2)c1,·,·,-28.5%,?,?,?
O=C(c1ccc2oc(Cc3ccc(Cl)cc3)nc2c1)N1CCCCC1CCO (stereo not given),-1.7%,4.0%,-27.9%,-0.6%,?,?
Cc1nn(-c2ccccc2)c(C)c1/C=N/Nc1nc2ccccc2[nH]1,-13.7%,6.9%,4.4%,2.7%,23.1µM*,18.4µM*
CCOC(=O)c1c(C)nc(C)c(C(=O)OCC)c1-c1ccccc1,-5.5%,1.0%,-10.3%,-4.7%,2.0%,-5.7%
COc1ccc(C(=O)C2CCCN(Cc3cnc(N4CCOCC4)s3)C2)cc1F (stereo not given),-4.0%,·,-10.7%,7.2%,-20.0%,2.7%
CCc1ccc(NC(=O)CSc2nc3ccccc3nc2Cc2ccc(C)cc2)cc1,·,-5.4%,-6.1%,8.9%,16.4µM*,?
COc1cc(C(=O)Nc2cc3c(cc2N2CCCCC2)n(C)c(=O)n3C)cc(OC)c1OC,-4.0%,6.8%,-6.0%,-19.4%,14.6µM*,20.6µM*
CCC(=O)N1CCc2cc(S(=O)(=O)NC(Cc3ccccc3)C(=O)Nc3ccc(C)cc3)ccc21 (stereo not given),·,2.3%,-3.9%,-12.7%,?,16.4µM*
CCc1ccc(/C=C/C(=O)c2cc(Br)ccc(=O)c2O)cc1,21.2µM*,-4.7%,?,20µM*,5.17µM*,3.26µM*
SMILES,PLK1 PBD inh,TDP1 block,KAT2A inh,VDR inh,TDP1 cell noCPT,TDP1 cell CPT
O=C(CCc1nnc2ccc(NCc3ccco3)nn12)Nc1ccccn1,-4.5%,25.1µM*,-4.7%,-17.1%,-15.0%,2.9%
Cc1ccc(-n2c(=S)[nH]c3sc4c(c3c2=O)CCc2ccccc2-4)cc1,29.9µM*,5.5%,0.8%,-20.3%,-22.6%,-38.3%
CCCCN1C(=N)N([C@@H](C)CN2CCC[C@H]2CN2C(N)=NC[C@@H]2Cc2ccccc2)C[C@H]1Cc1ccccc1,-2.9%,-14.1%,-2.0%,-7.4%,?,?
O=C(NCCCc1ccccc1)c1cc(COc2ccc(F)cc2Cl)on1,29.9µM*,-10.0%,-2.9%,?,?,20.6µM*
CCN(CC)CCCN(Cc1cc2cc3c(cc2[nH]c1=O)OCO3)C(=S)Nc1ccc(OC)cc1,-12.6%,3.0%,2.4%,-12.4%,29.1µM*,-28.0%
CCOc1cc(/C=N\Nc2ccc([N+](=O)[O-])cc2)ccc1OCC(=O)Nc1ccc(C)c(C)c1,28.0%,5.9%,-14.2%,7.5%,14.6µM*,23.1µM*
Cc1c(NC(=O)c2cccc(-c3cc4ccccc4oc3=O)c2)cccc1-c1nc2ncccc2o1,-7.2%,-11.1%,2.3%,4.2%,20.6µM*,25.9µM*
COc1ccc(N/C(C)=C/C(=O)c2ccccc2)cc1,-11.1%,10.3%,-7.0%,-7.2%,-20.9%,-21.5%
CC(C)C1Oc2ccccc2N(CC(=O)N(Cc2ccccn2)CC2CCCO2)C1=O (stereo not given),-5.8%,2.0%,-2.2%,3.6%,?,-26.2%

# Screening data from PubChem.
